Screening data (PubChem)
Sampled rows, rich in hits. Any-hit rate of the full collection: about 3.3%.
ERa coact inh = blocks coactivator binding to human estrogen receptor alpha | 1.7% of 86,000 active | AID 629 | TR-FRET ER-alpha LBD / SRC-1 peptide, estradiol-bound | inhibition, % at 25.6 µM | P03372; in the data active means inhibition above about 50%;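 further: 0% = receptor plus peptide control and 100% = peptide only without receptor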
Target sequence (P03372 whole entry, looked up, the tested form may be a part): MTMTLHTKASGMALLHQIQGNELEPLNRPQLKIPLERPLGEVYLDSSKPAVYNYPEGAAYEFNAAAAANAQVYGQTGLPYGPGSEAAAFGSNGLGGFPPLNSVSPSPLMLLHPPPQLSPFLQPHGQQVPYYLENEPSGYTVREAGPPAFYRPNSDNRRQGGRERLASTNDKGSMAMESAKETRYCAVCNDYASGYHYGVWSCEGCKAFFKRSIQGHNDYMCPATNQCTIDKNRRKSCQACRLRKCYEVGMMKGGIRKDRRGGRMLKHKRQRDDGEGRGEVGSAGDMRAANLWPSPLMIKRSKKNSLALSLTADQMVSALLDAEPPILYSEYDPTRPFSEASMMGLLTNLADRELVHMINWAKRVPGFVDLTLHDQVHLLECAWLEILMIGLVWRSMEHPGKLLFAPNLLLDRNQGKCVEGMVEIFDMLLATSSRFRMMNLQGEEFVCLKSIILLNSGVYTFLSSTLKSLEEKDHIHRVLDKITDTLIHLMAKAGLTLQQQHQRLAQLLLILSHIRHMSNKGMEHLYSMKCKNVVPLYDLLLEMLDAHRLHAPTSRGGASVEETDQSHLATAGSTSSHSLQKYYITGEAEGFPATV
ERa SRC1 pot = enhances coactivator binding to human estrogen receptor alpha; TR-FRET ERalpha-LBD/SRC-Cy5 coactivator binding, 2 h; 100 = basal binding, no effect; coactivator binding (% of control), % at 25.6 µM; 1.3% of 86,000 active; AID 639; in the data active means activity above about 200%;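 further: binding measured in presence of low estradiol as agonist stimulus; 0% = peptide alone without receptor and 100% = receptor with peptide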
ERb SRC1 inh = blocks coactivator binding to human estrogen receptor beta; Q92731; TR-FRET ER-beta LBD / SRC1-Cy5 peptide binding; receptor agonist-loaded with 1 µM estradiol; inhibition, % at 25.6 µM; 1.3% of 86,000 active;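 active means compounds whose percent inhibition of the receptor-coactivator binding signal exceeds about 50% in the single-dose screen, limit read from the data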;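 further: 0% = receptor plus peptide wells without compound and 100% = peptide-only wells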
Calb biofilm kill = kills Candida albicans biofilms. C. albicans biofilm + clotrimazole, Alamar Blue. inhibition, % at 6 µM. 0.14% of 85,000 active. AID 834;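 active means inhibition above 20%; inactive means inhibition below 20%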;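 further: preformed 24 hr biofilms exposed to compound for 48 hr; 0% = biofilm without compound and 100% = blank killed by clotrimazole plus chlorhexidine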
FAK blocker = blocks human focal adhesion kinase activity; 0.84% of 97,000 active; biochemical FAK kinase activity assay; Q05397; inhibition, %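 (tested at 7 µM)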; in the data active means inhibition above about 19%;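 further: 0% = DMSO and 100% = reference compound high control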
Smad3 inh = blocks human Smad3 binding to FoxH1 peptide | P84022 | TR-FRET Smad3/Dy647-FoxH1 peptide binding, europium anti-His | inhibition, % at 25 µM | 0.29% of 88,000 active;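 active means compounds that reduce the energy-transfer binding signal between the protein and its labelled peptide by more than half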;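 further: 0% = Smad3 plus labelled peptide maximal FRET and 100% = peptide-only background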
An asterisk follows results filed as active; . = no result given; [ ] = remark or other dose.

SMILES | ERa coact inh | ERa SRC1 pot | ERb SRC1 inh | Calb biofilm kill | FAK blocker | Smad3 inh
CCOC(=O)C1Cc2c([nH]c3ccccc23)CN1 (centres undefined) | -6 | 136 | 4 | 0 | 0 | 8
CC1=NN(c2ccc(C(=O)OC(C)C)cc2)C(=O)/C1=C\C=C\c1ccco1 | 36 | 79 | 20 | 5 | -3 | 2
CCOC(=O)c1c(-c2ccc(C)o2)csc1NC(=S)NC(=O)N(C)C | . | . | . | . | -3 | .
Cc1ccc(NC(=O)C(C)c2ccc(-c3ccccc3)c(F)c2)cc1 (centres undefined) | . | . | . | . | -1 | .
C[C@H]1[C@H](C)OC(=O)C[C@H](O)C[C@H](O)C[C@H](O)CC[C@H](O)[C@H](O)CC(=O)C[C@H](O)[C@H](C(=O)O)[C@H](O)C[C@H](O[C@H]2O[C@@H](C)[C@H](O)[C@@H](N)[C@@H]2O)C=CC=CC=CC=CCCC=CC=C[C@@](C)(O)[C@H]1O | . | . | . | . | . | 4
COc1ccccc1/C=C1\NC(=S)N(CC2CCCO2)C1=O (centres undefined) | . | . | . | . | -4 | .
N#Cc1c(NC(=O)CCC(=O)O)ccc2ccccc12 | . | . | . | . | . | -10
O=C1c2cccnc2C(=O)N1Cc1ccccc1 | -2 | 75 | 11 | -5 | . | -15
S=c1[nH]nc(-c2ccc3ccccc3n2)o1 | 0 | 471*[fluorescence artefact?] | -2 | 6 | 0 | 14
O=C1CCCC(O)=C1C(C#Cc1ccccc1)C1=C(O)CCCC1=O | 34 | 24 | 52*[fluorescence artefact?] | 10 | . | -6
CCCn1c(=N)c(C(=O)NCc2ccc3c(c2)OCO3)cc2c(=O)n3cccc(C)c3nc21 | 79*[fluorescence artefact?] | 26 | 53*[fluorescence artefact?] | 8 | 3 | 3
Cc1ccc(N2CCn3c2nc2c3c(=O)n(CCc3ccccc3)c(=O)n2C)cc1 | 60*[fluorescence artefact?] | 182 | 49 | 1 | . | 1
Cc1noc(C)c1COC(=O)c1cccnc1SCC(=O)Nc1ccc2c(c1)OCO2 | 4 | 110 | -6 | 7 | 0 | 51*
O=C(Oc1ccc(Cl)c2cccnc12)c1ccco1 | -5 | 122 | -5 | 2 | -1 | 3
Cc1onc(-c2ccccc2Cl)c1C(=O)NCc1cccnc1 | 52* | 102 | 2 | 1 | . | 1
Fc1cccc(CSc2ncnc3c2oc2ccccc23)c1 | 47 | 402*[fluorescence artefact?] | 57*[fluorescence artefact?] | 7 | 4 | 8
O=C1Nc2ccccc2C1=Nc1cccc2ncccc12 | . | . | . | . | . | -2
Cc1oc(-c2ccc(Cl)cc2)cc1-c1nn2c(-c3ccoc3C)nnc2s1 | 79* | 59 | 64*[fluorescence artefact?] | 10 | 17 | -27
COc1cc(NCCCC(C)N)c2ncccc2c1 (centres undefined) | 70*[fluorescence artefact?] | 4 | 90*[fluorescence artefact?] | 6 | 26* | 21
Cc1nn(C)c(C)c1S(=O)(=O)N1CCC(C(=O)NC2CCCCCC2)CC1 | 1 | 127 | 1 | 9 | . | 3
CCS(=O)(=O)N1Cc2ccccc2CC1C(=O)N1CCN(c2ccccc2)CC1 (centres undefined) | 14 | 223*[fluorescence artefact?] | 3 | . | 18 | -13
CSCCC(NC(=O)c1ccco1)C(=O)OCC(=O)Nc1sccc1C#N (centres undefined) | 56*[fluorescence artefact?] | 43 | 54* | 1 | 2 | -2
Cc1cccc(N2CCN(c3nc4ccccc4n4cnnc34)CC2)c1C | 54* | 54 | 29 | 0 | 1 | -2
COc1ccc(S(=O)(=O)c2c(N)n(Cc3ccco3)c3nc4ccccc4nc23)cc1 | 83*[fluorescence artefact?] | 37 | 78*[fluorescence artefact?] | 2 | 19 | 9
O=C(CSc1nnc(-c2ccc(S(=O)(=O)N3CCCC3)cc2)o1)N1CCCC1 | 1 | 107 | 2 | 6 | 0 | 3
COc1cccc(C2CC(c3ccc(F)cc3)Nc3nc(N)nn32)c1 (centres undefined) | 9 | 308* | 16 | 4 | 10 | 28
COc1ccc(Cl)cc1-c1nc(-c2ccncc2)no1 | 30 | 268* | 34 | 5 | -2 | -6
O=C1NCCN1CCNS(=O)(=O)c1ccc2ccccc2c1 | 58*[fluorescence artefact?] | 122 | -8 | 1 | -7 | 0
O=C1NC(=S)N/C1=C\c1cccc([N+](=O)[O-])c1 | 13 | 107 | 5 | 4 | 0 | 3
